Source: PubChem BioAssay AID1159580 (chemical genetic matrix, 2015)
Screen size: about 5,500 compounds; about 2,000 (36%) were called active. About 18% were inconclusive and are not listed. Some of the results follow. A number with no mark means an inactive call. Cut-off read from the data, not from the text of the source: active = normalized growth mostly below about 0.91 (no sharp cut-off); inconclusive = no clear call, values can overlap the other calls; inactive = mostly above about 0.92.

Test: chemical genetic growth profiling, strain panel (AID 1159580);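 note: tested at 20 µM; growth read once vehicle control cultures reached saturation at 30 °C; 1 = growth at the plate median or of vehicle wells; lower values mean less growth of the strain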
Conditions: growth OD
[1] = S. cerevisiae deletion strains, locus YDL101C, strain DUN1, active compounds read low
[2] = S. cerevisiae deletion strains, locus YHR030C, strain SLT2, active compounds read low

## COc1ccc(/C=C(\C#N)c2nc3ccccc3[nH]2)cc1OC
S. cerevisiae deletion strains, locus YAL013W, strain DEP1, active compounds read low
  normalized growth: 0.947
S. cerevisiae deletion strains, locus YBR229C, strain ROT2, active compounds read low
  normalized growth: 0.947
[1]
  normalized growth: 0.961
S. cerevisiae deletion strains, locus YDL134C, strain PPH21, active compounds read low
  normalized growth: 0.942
S. cerevisiae deletion strains, locus YDR150W, strain NUM1, active compounds read low
  normalized growth: 0.934
S. cerevisiae deletion strains, locus YEL061C, strain CIN8, active compounds read low
  normalized growth: 0.921
S. cerevisiae deletion strains, locus YGR078C, strain PAC10, active compounds read low
  normalized growth: 0.948
[2]
  normalized growth: 0.703
S. cerevisiae deletion strains, locus YHR087W, strain rtc3, active compounds read low
  normalized growth: 0.912
S. cerevisiae deletion strains, locus YJR043C, strain POL32, active compounds read low
  normalized growth: 0.959
S. cerevisiae deletion strains, locus YJR075W, strain HOC1, active compounds read low
  normalized growth: 0.859 (active)
S. cerevisiae deletion strains, locus YLR039C, strain RIC1, active compounds read low
  normalized growth: 0.817
S. cerevisiae deletion strains, locus YLR058C, strain SHM2 (second series), active compounds read low
  normalized growth: 0.957
S. cerevisiae deletion strains, locus YLR085C, strain ARP6, active compounds read low
  normalized growth: 0.499 (active)
S. cerevisiae deletion strains, locus YLR262C, strain YPT6, active compounds read low
  normalized growth: 0.851
S. cerevisiae deletion strains, locus YML094W, strain GIM5, active compounds read low
  normalized growth: 0.909
S. cerevisiae deletion strains, locus YMR219W, strain ESC1, active compounds read low
  normalized growth: 0.971
S. cerevisiae deletion strains, locus YMR263W, strain SAP30, active compounds read low
  normalized growth: 0.956
S. cerevisiae deletion strains, locus YMR307W, strain GAS1, active compounds read low
  normalized growth: 0.609 (active)
S. cerevisiae deletion strains, locus YNL153C, strain GIM3, active compounds read low
  normalized growth: 0.975
S. cerevisiae deletion strains, locus YNL298W, strain CLA4 (second series), active compounds read low
  normalized growth: 0.856
S. cerevisiae deletion strains, locus YNL322C, strain KRE1, active compounds read low
  normalized growth: 0.95
S. cerevisiae deletion strains, locus YNR030W, strain Alg12, active compounds read low
  normalized growth: 0.906
S. cerevisiae deletion strains, locus YOL006C, strain TOP1, active compounds read low
  normalized growth: 0.725 (active)
S. cerevisiae deletion strains, locus YPL055C, strain LGE1, active compounds read low
  normalized growth: 0.885
S. cerevisiae deletion strains, locus YPL241C, strain CIN2, active compounds read low
  normalized growth: 0.857 (active)
S. cerevisiae deletion strains, locus YPR135W, strain CTF4, active compounds read low
  normalized growth: 0.759
S. cerevisiae strains, strain wild type, active compounds read low
  normalized growth: 0.94

## N#C/C(=C\C=C\c1ccccc1)c1nc2ccccc2[nH]1
S. cerevisiae deletion strains, locus YAR019C, strain CDC15, active compounds read low
  normalized growth: 0.958
S. cerevisiae deletion strains, locus YBL105C, strain PKC1, active compounds read low
  normalized growth: 0.969
S. cerevisiae deletion strains, locus YBR135W, strain CKS1, active compounds read low
  normalized growth: 0.944
S. cerevisiae deletion strains, locus YBR136W, strain MEC1, active compounds read low
  normalized growth: 0.962
S. cerevisiae deletion strains, locus YBR160W, strain CDC28, active compounds read low
  normalized growth: 0.962
S. cerevisiae deletion strains, locus YDL017W, strain CDC7, active compounds read low
  normalized growth: 0.961
S. cerevisiae deletion strains, locus YDL028C, strain MPS1, active compounds read low
  normalized growth: 0.962
[1]
  normalized growth: 0.973
S. cerevisiae deletion strains, locus YDL108W, strain KIN28, active compounds read low
  normalized growth: 0.968
S. cerevisiae deletion strains, locus YDL132W, strain cdc53, active compounds read low
  normalized growth: 0.964
S. cerevisiae deletion strains, locus YDL214C, strain PRR2, active compounds read low
  normalized growth: 0.864
S. cerevisiae deletion strains, locus YDR052C, strain DBF4, active compounds read low
  normalized growth: 0.966
S. cerevisiae deletion strains, locus YDR054C, strain cdc34, active compounds read low
  normalized growth: 0.955
S. cerevisiae deletion strains, locus YDR226W, strain ADK1, active compounds read low
  normalized growth: 0.962
S. cerevisiae deletion strains, locus YDR477W, strain SNF1, active compounds read low
  normalized growth: 0.823
S. cerevisiae deletion strains, locus YER123W, strain YCK3, active compounds read low
  normalized growth: 0.878
S. cerevisiae deletion strains, locus YER133W, strain GLC7, active compounds read low
  normalized growth: 0.834
S. cerevisiae deletion strains, locus YFL009W, strain cdc4, active compounds read low
  normalized growth: 0.964
S. cerevisiae deletion strains, locus YFL029C, strain CAK1, active compounds read low
  normalized growth: 0.958
S. cerevisiae deletion strains, locus YFR003C, strain YPI1, active compounds read low
  normalized growth: 0.976
S. cerevisiae deletion strains, locus YFR019W, strain FAB1, active compounds read low
  normalized growth: 0.966
S. cerevisiae deletion strains, locus YFR028C, strain CDC14, active compounds read low
  normalized growth: 0.956
S. cerevisiae deletion strains, locus YGR040W, strain KSS1, active compounds read low
  normalized growth: 0.83
S. cerevisiae deletion strains, locus YGR052W, strain FMP48, active compounds read low
  normalized growth: 0.916
S. cerevisiae deletion strains, locus YGR092W, strain DBF2, active compounds read low
  normalized growth: 0.829
[2]
  normalized growth: 0.673 (active)
S. cerevisiae deletion strains, locus YHR079C, strain IRE1, active compounds read low
  normalized growth: 0.848
S. cerevisiae deletion strains, locus YHR082C, strain KSP1, active compounds read low
  normalized growth: 0.819
S. cerevisiae deletion strains, locus YHR205W, strain SCH9, active compounds read low
  normalized growth: 0.818
S. cerevisiae deletion strains, locus YIL147C, strain SLN1, active compounds read low
  normalized growth: 0.967
S. cerevisiae deletion strains, locus YJL095W, strain BCK1, active compounds read low
  normalized growth: 0.729
S. cerevisiae deletion strains, locus YJL128C, strain PBS2, active compounds read low
  normalized growth: 0.957
S. cerevisiae deletion strains, locus YJL157C, strain FAR1, active compounds read low
  normalized growth: 0.886
S. cerevisiae deletion strains, locus YJR016C, strain ILV3, active compounds read low
  normalized growth: 0.958
S. cerevisiae deletion strains, locus YJR066W, strain TOR1 (second series), active compounds read low
  normalized growth: 0.871
S. cerevisiae deletion strains, locus YJR066W, strain TOR1, active compounds read low
  normalized growth: 0.791
S. cerevisiae deletion strains, locus YKL048C, strain ELM1, active compounds read low
  normalized growth: 0.904
S. cerevisiae deletion strains, locus YKL067W, strain YNK1, active compounds read low
  normalized growth: 0.898
S. cerevisiae deletion strains, locus YKL101W, strain HSL1, active compounds read low
  normalized growth: 0.882
S. cerevisiae deletion strains, locus YKL193C, strain SDS22, active compounds read low
  normalized growth: 0.95
S. cerevisiae deletion strains, locus YKL203C, strain TOR2, active compounds read low
  normalized growth: 0.878
S. cerevisiae deletion strains, locus YLR113W, strain HOG1, active compounds read low
  normalized growth: 0.658 (active)
S. cerevisiae deletion strains, locus YLR133W, strain CKI1, active compounds read low
  normalized growth: 0.891
S. cerevisiae deletion strains, locus YLR403W, strain SFP1, active compounds read low
  normalized growth: 0.86
S. cerevisiae deletion strains, locus YML070W, strain DAK1, active compounds read low
  normalized growth: 0.864
S. cerevisiae deletion strains, locus YMR001C, strain CDC5, active compounds read low
  normalized growth: 0.956
S. cerevisiae deletion strains, locus YMR205C, strain PFK2 (second series), active compounds read low
  normalized growth: 0.901
S. cerevisiae deletion strains, locus YMR277W, strain FCP1, active compounds read low
  normalized growth: 0.955
S. cerevisiae deletion strains, locus YNL006W, strain LST8, active compounds read low
  normalized growth: 0.96
S. cerevisiae deletion strains, locus YNL020C, strain ARK1, active compounds read low
  normalized growth: 0.896
S. cerevisiae deletion strains, locus YNL161W, strain CBK1, active compounds read low
  normalized growth: 0.956
S. cerevisiae deletion strains, locus YNL183C, strain NPR1, active compounds read low
  normalized growth: 0.793
S. cerevisiae deletion strains, locus YNL207W, strain RIO2, active compounds read low
  normalized growth: 0.946
S. cerevisiae deletion strains, locus YNL222W, strain SSU72, active compounds read low
  normalized growth: 0.957
S. cerevisiae deletion strains, locus YNL307C, strain MCK1 (second series), active compounds read low
  normalized growth: 0.866
S. cerevisiae deletion strains, locus YOL078W, strain AVO1, active compounds read low
  normalized growth: 0.954
S. cerevisiae deletion strains, locus YOL136C, strain PFK27, active compounds read low
  normalized growth: 0.885
S. cerevisiae deletion strains, locus YOR061W, strain CKA2, active compounds read low
  normalized growth: 0.908
S. cerevisiae deletion strains, locus YOR119C, strain RIO1, active compounds read low
  normalized growth: 0.875
S. cerevisiae deletion strains, locus YOR231W, strain MKK1, active compounds read low
  normalized growth: 0.828
S. cerevisiae deletion strains, locus YOR329C, strain SCD5, active compounds read low
  normalized growth: 0.976
S. cerevisiae deletion strains, locus YPL031C, strain PHO85, active compounds read low
  normalized growth: 0.824
S. cerevisiae deletion strains, locus YPL153C, strain RAD53, active compounds read low
  normalized growth: 0.855
S. cerevisiae deletion strains, locus YPL204W, strain HRR25, active compounds read low
  normalized growth: 0.827
S. cerevisiae deletion strains, locus YPL209C, strain IPL1, active compounds read low
  normalized growth: 0.963
S. cerevisiae deletion strains, locus YPL256C, strain CLN2, active compounds read low
  normalized growth: 0.767 (active)
S. cerevisiae deletion strains, locus YPR025C, strain CCL1, active compounds read low
  normalized growth: 0.952
S. cerevisiae deletion strains, locus YPR106W, strain ISR1, active compounds read low
  normalized growth: 0.965
S. cerevisiae deletion strains, locus YPR111W, strain DBF20, active compounds read low
  normalized growth: 0.944
S. cerevisiae deletion strains, strain NNK1, active compounds read low
  normalized growth: 0.942
S. cerevisiae deletion strains, strain TSCII, active compounds read low
  normalized growth: 0.952
